According to the supplement of paper PMC10849652:
The full data set covers some 7,900 targets. This sample favours those with a hit. About 0.6% of all pairs of compound and target were hits. Unmarked numbers belong to inactive results.

Each target was assayed with CS(=O)(=O)CCNCc1ccc(-c2ccc3ncnc(Nc4ccc(OCc5cccc(F)c5)c(Cl)c4)c3c2)o1 [lapatinib] (assay: log2 fold change, soluble protein after heating vs DMSO (PISA); higher = thermal stabilisation; K562 cells, 10 uM, 30 min; active = over 0.2 and 3.5 SD of the protein, either way, in both replicates (recomputed)).
Procedure, shortened: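 K562 cells (2×10^6 cells/mL) were treated with 10 μM compound for 30 min, and aliquots were heated for 3 min over 48°C-58°C. Pooled aliquots were extracted in PBS with 0.5% NP-40 at 4°C, and the supernatant after 21,000xg for 90 min was measured by TMTpro 16plex LC-MS/MS with channel sums equalised. Reported thermal stability, relative to control samples and from duplicates, is a log2 fold change.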

Chain of UniProt Q9Y6H3 (Q9Y6H3 whole entry, looked up): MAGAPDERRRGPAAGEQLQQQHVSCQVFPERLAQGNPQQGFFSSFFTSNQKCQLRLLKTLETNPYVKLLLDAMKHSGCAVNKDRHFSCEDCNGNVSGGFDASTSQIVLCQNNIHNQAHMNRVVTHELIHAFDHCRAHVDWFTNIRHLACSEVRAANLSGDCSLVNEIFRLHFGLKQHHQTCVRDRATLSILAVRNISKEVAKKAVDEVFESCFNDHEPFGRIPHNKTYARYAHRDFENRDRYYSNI
Chain of UniProt Q9UKG1 (Q9UKG1 whole entry, looked up): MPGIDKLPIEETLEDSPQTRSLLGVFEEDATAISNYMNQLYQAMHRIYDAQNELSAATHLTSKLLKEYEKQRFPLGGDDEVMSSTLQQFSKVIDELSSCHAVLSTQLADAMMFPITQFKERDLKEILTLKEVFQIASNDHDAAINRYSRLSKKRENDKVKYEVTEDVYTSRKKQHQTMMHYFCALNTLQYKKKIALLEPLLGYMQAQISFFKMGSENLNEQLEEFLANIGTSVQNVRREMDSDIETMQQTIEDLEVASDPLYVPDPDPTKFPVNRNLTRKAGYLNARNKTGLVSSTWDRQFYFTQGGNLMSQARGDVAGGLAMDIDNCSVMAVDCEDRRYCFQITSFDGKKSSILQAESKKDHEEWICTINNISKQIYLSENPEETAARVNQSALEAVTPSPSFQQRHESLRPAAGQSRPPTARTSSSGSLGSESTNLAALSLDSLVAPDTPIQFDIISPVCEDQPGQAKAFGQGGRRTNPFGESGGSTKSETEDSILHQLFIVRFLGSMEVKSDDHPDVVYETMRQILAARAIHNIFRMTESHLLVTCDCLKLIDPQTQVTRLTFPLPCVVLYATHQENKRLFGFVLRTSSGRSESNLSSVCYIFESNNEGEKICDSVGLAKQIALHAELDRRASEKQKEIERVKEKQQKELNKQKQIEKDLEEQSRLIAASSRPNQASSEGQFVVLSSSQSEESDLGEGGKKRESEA
Chain of UniProt Q96P47 (Q96P47 whole entry, looked up): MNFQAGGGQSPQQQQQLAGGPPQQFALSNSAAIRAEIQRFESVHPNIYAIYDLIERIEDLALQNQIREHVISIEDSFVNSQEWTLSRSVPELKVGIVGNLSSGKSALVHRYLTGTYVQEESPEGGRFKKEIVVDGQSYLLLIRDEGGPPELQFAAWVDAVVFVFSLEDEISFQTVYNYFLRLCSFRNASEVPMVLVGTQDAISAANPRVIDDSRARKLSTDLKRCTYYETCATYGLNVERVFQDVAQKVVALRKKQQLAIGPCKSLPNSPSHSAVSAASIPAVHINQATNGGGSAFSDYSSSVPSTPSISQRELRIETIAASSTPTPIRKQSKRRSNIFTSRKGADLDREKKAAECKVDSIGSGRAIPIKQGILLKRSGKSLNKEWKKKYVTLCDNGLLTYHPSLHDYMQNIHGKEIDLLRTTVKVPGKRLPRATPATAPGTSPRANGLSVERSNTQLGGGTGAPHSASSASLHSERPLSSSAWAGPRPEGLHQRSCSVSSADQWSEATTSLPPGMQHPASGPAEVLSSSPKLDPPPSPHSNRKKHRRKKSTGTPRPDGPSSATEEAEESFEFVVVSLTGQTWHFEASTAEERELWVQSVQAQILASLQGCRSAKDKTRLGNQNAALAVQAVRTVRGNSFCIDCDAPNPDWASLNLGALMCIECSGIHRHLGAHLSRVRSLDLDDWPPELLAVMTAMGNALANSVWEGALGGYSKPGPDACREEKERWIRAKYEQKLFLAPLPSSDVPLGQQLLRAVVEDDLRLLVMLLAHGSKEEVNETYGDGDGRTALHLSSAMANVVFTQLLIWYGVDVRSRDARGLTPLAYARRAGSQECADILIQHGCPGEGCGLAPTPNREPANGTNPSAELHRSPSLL
Chain of UniProt Q15904 (Q15904 whole entry, looked up): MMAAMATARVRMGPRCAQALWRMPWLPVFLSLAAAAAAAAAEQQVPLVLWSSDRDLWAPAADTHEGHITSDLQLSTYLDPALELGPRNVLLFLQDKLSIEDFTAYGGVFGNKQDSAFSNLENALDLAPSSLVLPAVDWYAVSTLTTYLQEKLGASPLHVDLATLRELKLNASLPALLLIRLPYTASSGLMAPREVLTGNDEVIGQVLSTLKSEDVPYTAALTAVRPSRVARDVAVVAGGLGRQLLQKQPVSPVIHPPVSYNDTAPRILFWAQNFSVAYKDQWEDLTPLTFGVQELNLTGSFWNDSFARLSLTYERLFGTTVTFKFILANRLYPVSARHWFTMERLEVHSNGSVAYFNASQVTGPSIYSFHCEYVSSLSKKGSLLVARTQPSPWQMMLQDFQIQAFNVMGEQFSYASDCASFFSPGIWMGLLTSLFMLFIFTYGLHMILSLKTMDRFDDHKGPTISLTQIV
Chain of UniProt P33121 (P33121 whole entry, looked up): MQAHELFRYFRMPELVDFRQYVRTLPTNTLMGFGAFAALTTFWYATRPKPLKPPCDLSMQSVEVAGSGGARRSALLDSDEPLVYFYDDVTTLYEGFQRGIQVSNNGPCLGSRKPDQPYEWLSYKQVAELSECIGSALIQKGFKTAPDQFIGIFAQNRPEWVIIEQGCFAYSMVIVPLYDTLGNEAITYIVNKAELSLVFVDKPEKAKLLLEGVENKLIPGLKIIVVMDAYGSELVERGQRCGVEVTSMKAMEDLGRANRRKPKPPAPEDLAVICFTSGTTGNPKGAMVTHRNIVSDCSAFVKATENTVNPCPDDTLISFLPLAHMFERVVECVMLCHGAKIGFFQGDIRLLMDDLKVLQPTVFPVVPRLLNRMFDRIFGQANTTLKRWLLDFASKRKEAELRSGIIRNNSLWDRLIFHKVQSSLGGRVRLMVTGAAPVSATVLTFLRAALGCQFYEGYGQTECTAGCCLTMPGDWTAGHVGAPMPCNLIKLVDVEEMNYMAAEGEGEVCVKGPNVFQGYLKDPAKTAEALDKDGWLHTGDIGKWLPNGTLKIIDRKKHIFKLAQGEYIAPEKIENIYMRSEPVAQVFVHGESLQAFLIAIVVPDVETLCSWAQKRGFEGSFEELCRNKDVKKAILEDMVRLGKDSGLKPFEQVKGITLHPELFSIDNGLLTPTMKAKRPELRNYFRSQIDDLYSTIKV
Chain of UniProt P42025 (P42025 whole entry, looked up): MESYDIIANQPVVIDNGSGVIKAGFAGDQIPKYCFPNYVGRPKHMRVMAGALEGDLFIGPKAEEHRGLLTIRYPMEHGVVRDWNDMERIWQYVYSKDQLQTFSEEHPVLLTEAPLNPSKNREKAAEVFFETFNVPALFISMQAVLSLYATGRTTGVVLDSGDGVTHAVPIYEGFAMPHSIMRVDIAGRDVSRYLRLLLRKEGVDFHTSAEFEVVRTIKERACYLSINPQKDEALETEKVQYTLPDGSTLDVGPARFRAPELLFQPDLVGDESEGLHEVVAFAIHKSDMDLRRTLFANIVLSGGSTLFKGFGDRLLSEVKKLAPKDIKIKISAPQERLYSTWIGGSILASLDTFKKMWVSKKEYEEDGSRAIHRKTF
Chain of UniProt P05091 (P05091 whole entry, looked up): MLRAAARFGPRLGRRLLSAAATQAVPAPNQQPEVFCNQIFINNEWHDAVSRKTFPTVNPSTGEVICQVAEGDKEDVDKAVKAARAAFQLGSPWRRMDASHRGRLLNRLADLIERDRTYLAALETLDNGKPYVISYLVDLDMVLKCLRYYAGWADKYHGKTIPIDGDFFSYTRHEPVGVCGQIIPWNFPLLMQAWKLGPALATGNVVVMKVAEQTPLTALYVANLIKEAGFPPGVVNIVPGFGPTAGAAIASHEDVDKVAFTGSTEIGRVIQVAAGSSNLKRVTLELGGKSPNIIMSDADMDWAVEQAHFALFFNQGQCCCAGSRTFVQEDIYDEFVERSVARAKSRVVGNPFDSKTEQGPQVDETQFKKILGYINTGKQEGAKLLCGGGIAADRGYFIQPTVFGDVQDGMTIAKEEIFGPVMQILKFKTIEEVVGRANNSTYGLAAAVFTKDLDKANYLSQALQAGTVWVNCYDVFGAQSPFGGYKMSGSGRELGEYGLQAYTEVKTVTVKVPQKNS
Chain of UniProt Q5JTZ9 (Q5JTZ9 whole entry, looked up): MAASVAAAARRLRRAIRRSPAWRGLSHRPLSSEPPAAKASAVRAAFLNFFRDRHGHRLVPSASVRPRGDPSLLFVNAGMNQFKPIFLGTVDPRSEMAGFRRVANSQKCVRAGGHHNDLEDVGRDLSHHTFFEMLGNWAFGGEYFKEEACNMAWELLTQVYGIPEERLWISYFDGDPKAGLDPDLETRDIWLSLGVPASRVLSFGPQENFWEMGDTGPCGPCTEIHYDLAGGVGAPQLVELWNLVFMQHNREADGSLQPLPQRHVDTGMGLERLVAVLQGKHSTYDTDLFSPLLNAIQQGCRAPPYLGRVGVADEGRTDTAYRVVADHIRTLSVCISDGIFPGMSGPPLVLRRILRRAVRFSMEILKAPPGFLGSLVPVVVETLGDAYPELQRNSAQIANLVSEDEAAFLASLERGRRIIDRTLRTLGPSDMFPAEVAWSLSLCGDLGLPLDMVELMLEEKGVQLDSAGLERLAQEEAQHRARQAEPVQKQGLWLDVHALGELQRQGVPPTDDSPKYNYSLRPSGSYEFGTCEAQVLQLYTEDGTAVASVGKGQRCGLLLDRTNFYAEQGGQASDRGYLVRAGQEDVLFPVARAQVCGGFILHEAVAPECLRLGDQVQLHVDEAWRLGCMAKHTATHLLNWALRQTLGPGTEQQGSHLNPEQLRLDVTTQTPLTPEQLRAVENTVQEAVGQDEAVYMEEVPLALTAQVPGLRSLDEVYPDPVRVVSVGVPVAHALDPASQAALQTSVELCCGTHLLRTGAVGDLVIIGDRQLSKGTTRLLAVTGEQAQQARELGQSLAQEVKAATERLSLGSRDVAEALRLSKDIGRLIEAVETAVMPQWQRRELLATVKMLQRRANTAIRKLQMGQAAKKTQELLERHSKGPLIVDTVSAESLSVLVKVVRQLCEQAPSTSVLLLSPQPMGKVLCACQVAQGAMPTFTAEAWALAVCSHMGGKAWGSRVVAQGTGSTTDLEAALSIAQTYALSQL
Chain of UniProt Q9Y587 (Q9Y587 whole entry, looked up): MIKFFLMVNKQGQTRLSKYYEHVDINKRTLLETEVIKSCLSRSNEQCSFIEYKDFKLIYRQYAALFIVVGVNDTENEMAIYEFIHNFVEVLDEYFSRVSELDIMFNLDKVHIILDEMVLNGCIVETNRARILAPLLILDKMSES

Row | Target | log2 fold change
1 | ARGLU1 (UniProt Q9NWB6) | 0.062
2 | AP4S1 (UniProt Q9Y587) | -0.047
3 | ACTR1B (UniProt P42025) | -0.104
4 | ALG11 (UniProt Q2TAA5) | 0.005
5 | AKR1C2 (UniProt P52895) | 0.068
6 | ATG9A (UniProt Q7Z3C6) | -0.045
7 | ADH5 (UniProt P11766) | -0.03
8 | AAR2 (UniProt Q9Y312) | -0.005
9 | APPL1 (UniProt Q9UKG1) | -0.025
10 | ACAD9 (UniProt Q9H845) | -0.015
11 | ACOX3 (UniProt O15254) | 0.41
12 | ALDH2 (UniProt P05091) | -0.02
13 | ARL1 (UniProt P40616) | 0.117
14 | AGAP3 isoform 4 (UniProt Q96P47) | 0.038
15 | ATP1B3 (UniProt P54709) | -0.051
16 | ATP6AP1 (UniProt Q15904) | 0.019
17 | ACSL1 (UniProt P33121) | 0.017

Row | Target | log2 fold change
18 | ALDH9A1 isoform 3 (UniProt P49189) | -0.007
19 | BOP1 (UniProt Q14137) | -0.034
20 | ATF7 isoform 6 (UniProt P17544) | 0.121
21 | ATP6V1F isoform 2 (UniProt Q16864) | -0.112
22 | BTAF1 (UniProt O14981) | -0.01
23 | AIFM2 (UniProt Q9BRQ8) | 0.135
24 | AFG1L (UniProt Q8WV93) | 0.041
25 | BCCIP isoform 2 (UniProt Q9P287) | -0.007
26 | ANXA5 (UniProt P08758) | 0.015
27 | ADRM1 (UniProt Q16186) | 0.022
28 | ATP9B (UniProt O43861) | 0.019
29 | ACSL3 (UniProt O95573) | 0
30 | ATP23 (UniProt Q9Y6H3) | 0.007
31 | ACO2 (UniProt Q99798) | -0.018
32 | ARFIP1 (UniProt P53367) | -0.076
33 | AGPAT5 (UniProt Q9NUQ2) | 0.119
34 | AARS2 (UniProt Q5JTZ9) | -0.005
